HP1b chromo inh – blocks HP1-beta chromodomain binding to methylated histone tails; AID 540317; 390,000 tested, 0.56% active; Potency, µM (titrated, usually from 114 µM), for inactives: at the highest dose activity change, negative = inhibition, most hits filed as inhibitors; AlphaScreen HP1-beta / biotin-H3K9me3 peptide binding; note: potency is the fitted concentration of half-maximal effect; nearly all actives have a fitted effect of over 70% in size
Target sequence (P83916 whole entry, looked up): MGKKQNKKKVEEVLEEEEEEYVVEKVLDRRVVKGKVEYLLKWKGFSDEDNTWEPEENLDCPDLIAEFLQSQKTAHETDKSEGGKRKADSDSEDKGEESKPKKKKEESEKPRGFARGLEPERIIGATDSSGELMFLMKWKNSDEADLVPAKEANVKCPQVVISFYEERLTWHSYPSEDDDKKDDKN
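HP1-beta protein (50 nM final) preincubated 30 min at room temperature with biotinylated H3(1-18)K9me3 peptide (50 nM) in PBS pH 7.4, 0.01% Tween-20, then compound added for 30 min. AlphaScreen streptavidin donor/nickel chelate acceptor beads (10 ug/mL final), 30 min dark, luminescence read.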
JMJD2A Tudor inh – blocks the human JMJD2A Tudor domain | AlphaScreen JMJD2A-Tudor / H3K4me3 peptide binding | Potency, µM (titrated, usually from 114 µM), without a hit: at the top dose activity change, negative = inhibition, hits mostly inhibitors | 390,000 tested, 4.4% active | AID 504339; note: potency is the fitted concentration of half-maximal effect; % is set by controls: 0 for no effect and ±100 for the full control effect; nearly all actives have a fitted effect of over 50% in size
Six1-Eya2 inh – Six1/Eya2 interaction inhibition; AID 651725; AlphaScreen GST-Six1/His-Eya2 binding, biochemical; active compounds read low; 360,000 tested, 0.56% active; activity change, % (test concentration not listed); Q15475+O00167; in the data active = activity change below about -65%; inconclusive = mostly about -30% to -63%; note: % is set by controls: 0 for no effect and ±100 for the full control effect
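Compounds are tested against tagged Six1 and Eya2 proteins bridged by glutathione donor and nickel acceptor beads; after a one-hour incubation at 37 °C without light, AlphaScreen emission is recorded.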
G9a inh – blocks human histone lysine methyltransferase G9a; Q96KQ7; G9a H3K9 monomethylation, AlphaScreen, 2 h; Potency, µM (highest dose often 102 µM), for the others: at the highest dose activity, negative = inhibition, hits mostly inhibitors; 350,000 tested, 8.8% active; note: potency is the fitted concentration of half-maximal effect; % is set by controls: 0 for no effect and ±100 for the full control effect; nearly all actives have a fitted effect of over 75% in size
Target sequence (Q96KQ7 913-1193 limits assumed): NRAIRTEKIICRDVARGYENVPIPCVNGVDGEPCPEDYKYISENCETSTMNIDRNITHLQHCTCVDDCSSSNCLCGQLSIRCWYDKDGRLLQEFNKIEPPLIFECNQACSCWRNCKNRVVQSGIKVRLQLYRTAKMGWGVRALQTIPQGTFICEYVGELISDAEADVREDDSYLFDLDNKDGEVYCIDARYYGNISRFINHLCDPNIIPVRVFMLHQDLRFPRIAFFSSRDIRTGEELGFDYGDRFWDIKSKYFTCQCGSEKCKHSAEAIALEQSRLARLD
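G9a (20 nM) preincubated 15 min RT with compounds, then 500 nM biotinylated H3K9 peptide and 20 uM SAM added; 2 h RT reaction. Monomethyl-H3K9 product detected by AlphaScreen with anti-H3K9me1 antibody, streptavidin donor and anti-rabbit IgG acceptor beads.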
CtBP-E1A blk – blocks the CtBP interaction with E1A; AlphaScreen GST-E1A/His-CtBP binding, 1536-well; active compounds read low; activity change, % (test concentration not listed); 340,000 tested, 0.49% active; AID 651724; in the data active = activity change below about -65%; inconclusive = mostly about -30% to -63%; note: % is set by controls: 0 for no effect and ±100 for the full control effect
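AlphaScreen with 125 nM GST-E1A and 125 nM His-CtBP (5X stocks) in Tris pH 8.0, 300 mM NaCl, BSA, Tween 20, TCEP. Compounds preincubated 2 h at 37 deg C, then glutathione donor/nickel acceptor beads added for 1 h at 37 deg C in dark.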
BAZ2B block – blocks human BAZ2B; Q9UIF8; AlphaScreen BAZ2B-H3K14Ac peptide displacement; Potency, µM (doses to about 114 µM), for inactives: at the highest dose activity change, negative = inhibition, usual class: inhibitors; 360,000 tested, 4.4% active; note: potency is the fitted concentration of half-maximal effect; % is set by controls: 0 for no effect and ±100 for the full control effect; nearly all actives have a fitted effect of over 60% in size
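Compounds, titrated to a top concentration of 110 uM, were incubated 30 min at room temperature with preformed BAZ2B/acetyl-K14 H3 peptide complex (50 nM each). Proximity signal was measured by AlphaScreen after 20 min with beads.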
Active calls of the source: *; ? = inconclusive; · = not tested or not shown; ! = repeats disagree; [ ] = dose if it differs, or a comment. The list is not random: actives were taken first. Their share in the collection is about 10%. Unless noted, calls come from the whole dose curve; as a rule, active = well fitted inhibition curve with a large enough effect; inconclusive = small, poorly fitted or top-dose-only effect; inactive = no such curve, though single readings can be large or run the other way.

SMILES	HP1b chromo inh	JMJD2A Tudor inh	Six1-Eya2 inh	G9a inh	CtBP-E1A blk	BAZ2B block
CCOc1ccc(S(=O)(=O)N(CC(=O)N/N=C/c2ccc(-c3ccc([N+](=O)[O-])cc3)o2)c2ccccc2)cc1	-21%	28µM*	-19	1.6µM*	-6	22µM*
OCCC1CN(CC(c2ccccc2)c2ccccc2)CCN1C1CCCC1 (stereo unspecified)	12%	-11%	2	·	4	-11%
CSc1nnc(NC(=O)c2nc(S(=O)(=O)Cc3ccccc3)ncc2Cl)s1	-2%[57 µM]	16µM*	-23	50µM*	-4	45µM*
Cc1ccc(C)c(NC(=O)CN(C)C(=O)c2cccc(-n3cccc3)c2)c1	45µM*	16µM*	-25	40µM*	-2	25µM*
CCOc1ccccc1CNC(=O)c1cc2c(=O)n(Cc3ccccc3)ccc2nc1C	2%	-17%	·	3%[59 µM]	·	-12%
CCCCC(=O)N/N=C/c1ccc(N2CCOCC2)c([N+](=O)[O-])c1	5%	-24%	-8	7%	6	-33%
O=C(Nn1c(-c2ccc(Br)cc2)nc2ccccc2c1=O)c1cccnc1	-11%	35µM*	-5	-43%	-2	·
O=C(/C=C/c1ccco1)Nc1ccc(N2CCCC2)cc1	-13%	-30%	-7	0.89µM*	-27	-33%
COc1cc2c(cc1OC)C1=C(C#N)CN(CC(=O)O)CN1CC2	-24%	22µM*	-8	35µM*	5	79µM*
O=c1c2c(-c3ccccc3)csc2ncn1/N=C/c1ccc(O)c([N+](=O)[O-])c1	15%	-30%	2	?	·	-33%
Clc1ccc2c(c1)C(C1=NCCN1)c1ccccc1CS2 (stereo unspecified)	32%	-7%	0	6%[59 µM]	5	3%
CN1CCN(CCC(=O)Nc2cccc(Br)c2)CC1	20%	-9%	-3	56µM*	3	-30%
CN(CC(=O)Nc1cccc(F)c1)C(=O)c1ccc(N2CCCC2)c([N+](=O)[O-])c1	-22%	?	-17	50µM*	-7	?
Cc1noc(-c2ccc(-c3noc(-c4cccc(Cl)c4)n3)cc2)n1	22%[57 µM]	-9%	·	2%[59 µM]	·	3%
CC1(C)Cc2c(C#N)c(NC3CCCCC3)nc(-c3ccco3)c2CO1	·	·	·	11µM*	·	5%
O=C(O)CCCCN1C(=O)/C(=C\c2ccc(OCc3ccccc3)c(OCc3ccccc3)c2)SC1=S	?	18µM*	?	-22%	-11	32µM*
Cc1cccc(-n2c(CNC(=O)c3cccc([N+](=O)[O-])c3C)n[nH]c2=S)c1	17%	16µM*	7	11µM*	9	·
COc1cc(/C=C2/SC(=O)NC2=O)ccc1OC(=O)c1ccco1	32%	-9%	-11	18%	1	-3%
CCN1CCN(CC(=O)Nc2cc(F)ccc2C)CC1	11%	-4%[11.4 µM]	4	-13%	7	11%
O=C(c1ccc(-c2cccc(Cl)c2)o1)N1CCN(c2ccc([N+](=O)[O-])cc2)CC1	-9%	40µM*	6	4%[59 µM]	1	0%
CCOC(=O)c1c(NC(=O)/C=C/c2ccc(OC)c(OC)c2)sc(C(C)=O)c1C	-2%	-8%	·	?	·	3%
COc1ccccc1CN1CCN(Cc2ccc3ccccc3c2)CC1	?	8.9µM*	-12	7.9µM*	·	22µM*
CCCc1sc(N/N=C/c2ccccn2)nc1-c1ccc(Br)cc1	6%	50µM*	-14	-5%[59 µM]	-16	-33%
O=C(CCNS(=O)(=O)c1ccc(Br)cc1)NCCc1ccccc1	25%	-8%	2	-15%	9	-6%[57.1 µM]
COC(=O)C(CCSC)NC(=O)c1cc2c(n(-c3ccc(C)cc3)c1=O)CCCC2=O (stereo unspecified)	27%[57 µM]	-9%	-4	0.56µM*	0	50µM*
SMILES	HP1b chromo inh	JMJD2A Tudor inh	Six1-Eya2 inh	G9a inh	CtBP-E1A blk	BAZ2B block
O=C(Cc1ccc(Br)cc1)Nc1ccc(S(=O)(=O)N2CCCC2)cc1	·	·	·	·	·	-2%
CN(C)CCC(=O)c1ccc2c(c1)OCO2	4%	?	2	1.8µM*	3	-30%
O=C(Cc1ccc(S(=O)(=O)N2CCCC2)s1)Nc1cccc([N+](=O)[O-])c1	19%	?	-12	·	·	·
Cn1c(-[n+]2c(-c3ccccc3)cc(-c3ccccc3)cc2-c2ccccc2)nc2cc([N+](=O)[O-])ccc21	17%	-10%	0	1.8µM*	3	40µM*
C/C(Cl)=C/Cn1c(SC(C)C)nc2c1c(=O)[nH]c(=O)n2C	-22%	-11%	-4	?	-5	-8%
Fc1ccccc1-c1nnc2ccc3ccccc3n12	-7%	-22%	-5	-9%[0.501 µM]	-5	-39%
CC(c1ccc(O)cc1)(c1ccc(O)cc1)c1ccc(CCBr)cc1	4%	-33%	3	79µM*	·	?
O=C(NN=C1c2ccccc2-c2ccccc21)c1ccccc1Br	1%	-10%	-7	-34%	-5	-30%
Cc1nc(SCC(=O)Nc2nc3ccccc3s2)n[nH]1	33%	-8%	-5	79µM*	-2	-1%
COc1ccccc1CNCc1ccc(OC)c2ccccc12	-16%	18µM*	-9	·	0	·
CSc1cc(C)c(OCC(=O)Nc2ccc(NC(C)=O)cc2)c(C)c1	37%	-10%	35	4%	·	-2%
NC(=O)c1ccc(-n2nnnc2SCC(=O)NC2CCCCC2)cc1	31%	2%	-1	14%	-4	-12%
Cc1ccc(-c2csc(N)n2)cc1	-17%	-34%	-3	·	-8	·
O=C1c2ccccc2C(=O)N1c1ccc(Br)c2cccnc12	26%	-4%	2	7%	·	-1%
CCOc1ccc(NC(=O)N(CCN2CCOCC2)Cc2ccc3c(c2)CCCN3CC)cc1	?	56µM*	-28	13%[0.501 µM]	-21	45µM*
COc1ccc(/C=C/c2c(-c3ccc(OC)cc3)sc3ccc(N4CCOCC4)cc23)cc1	17%	-22%	-13	-20%	-8	-32%
Fc1ccc(-n2c(Cc3cccs3)n[nH]c2=S)cc1Cl	30%	-26%	0	1.8µM*	4	-27%
CCN(CC)CCC/C(=N\O)C(O)(c1ccccc1)c1ccccc1	12%	-12%	35	?	-2	-33%
CCc1ccc(N(C(=O)CNC(=O)c2ccco2)C(C(=O)NC2CCCC2)c2ccncc2)cc1 (stereo unspecified)	37%	8%	10	-2%	0	5%
CC(=O)C1=C(O)C(=O)N(Cc2ccco2)C1c1cccc(F)c1 (stereo unspecified)	18%	-15%	5	-47%	6	2%
Cc1cccc(-c2ccc3ncnc(NCc4cccc(F)c4)c3c2)c1	·	·	·	-45%[12.7 µM]	·	3%
CC(=O)Nc1ccc(-c2csc(NC(=O)c3ccc(C)o3)n2)cc1	17%	-13%	-14	45µM*	-3	-34%

Screening results from PubChem.
